Measurements from PubChem BioAssay (Tox21).
Records with an inconclusive call do not appear. Entries that show only a call come without a potency. Calls of active or inactive are those of the source. The call rests on the fitted dose curve; in most records, active means well fitted curve in the direction sought with a large enough effect in the repeat runs; inconclusive means weak or mixed curves; inactive means no such curve, though single readings can be large; an effect the other way counts as inactive or inconclusive.

Molecular target: Luciferin 4-monooxygenase (Photinus pyralis) (UniProt P08659)
Sequence (P08659 whole entry, looked up): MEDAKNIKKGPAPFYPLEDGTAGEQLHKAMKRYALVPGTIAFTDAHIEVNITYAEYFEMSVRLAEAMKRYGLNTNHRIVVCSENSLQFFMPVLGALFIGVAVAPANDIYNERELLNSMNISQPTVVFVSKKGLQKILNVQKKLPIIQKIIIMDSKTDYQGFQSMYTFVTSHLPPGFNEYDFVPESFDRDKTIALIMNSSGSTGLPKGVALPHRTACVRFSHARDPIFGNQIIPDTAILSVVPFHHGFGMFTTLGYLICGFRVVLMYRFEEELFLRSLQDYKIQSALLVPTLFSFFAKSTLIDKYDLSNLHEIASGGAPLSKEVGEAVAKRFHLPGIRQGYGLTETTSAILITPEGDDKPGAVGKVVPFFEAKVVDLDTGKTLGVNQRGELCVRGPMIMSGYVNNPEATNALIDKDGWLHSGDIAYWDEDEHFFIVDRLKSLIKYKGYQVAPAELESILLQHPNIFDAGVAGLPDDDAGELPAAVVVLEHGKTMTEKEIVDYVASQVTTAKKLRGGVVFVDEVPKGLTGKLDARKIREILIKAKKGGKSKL
Test: qHTS assay to identify small molecule inhibitors of firefly luciferase (AID 1224835); further: nearly all actives have a fitted effect of over 25% in size
Conditions: purified P. pyralis luciferase, luminescence inhibition; series mostly up to 115 µM
In short: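 Biochemical qHTS: compounds run as interplate titrations against purified firefly enzyme, with D-luciferin and ATP each at its KM concentration. Light output recorded by CCD imaging.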
Potency means the concentration at half of the fitted maximal effect.

SMILES | Potency
Cl/C=C\Cl | inactive
CCOP(O)OCC | inactive
N#Cc1ccc(Cl)cc1 | inactive
CNC(C)Cc1ccccc1OC (stereo not drawn) | inactive
O=C(O)C(F)(F)C(F)(F)C(F)(F)C(F)(F)C(F)(F)C(F)(F)C(F)(F)C(F)(F)C(F)(F)F | inactive
C=CC(=O)NCNC(=O)C=C | inactive
COc1c(C(C)(C)C)cc([N+](=O)[O-])c(C)c1[N+](=O)[O-] | inactive
O=[N+]([O-])c1ccc(F)c([N+](=O)[O-])c1 | inactive
CC1(C)[C@H](C=C(Cl)Cl)[C@@H]1C(=O)O[C@@H](C#N)c1cccc(Oc2ccccc2)c1 | inactive
Nc1ccc([N+](=O)[O-])cc1[N+](=O)[O-] | inactive
CCC(Cl)CCl (stereo not drawn) | inactive
CCC(COC(=O)c1cc(OC)c(OC)c(OC)c1)(c1ccccc1)N(C)C (stereo not drawn) | inactive
CC(c1ccc(O)cc1)(c1ccc(O)cc1)c1ccc(O)cc1 | inactive
COC(=O)c1cncn1C(C)c1ccccc1 (stereo not drawn) | inactive
C=CC(=O)OCCCCO | inactive
O=C(CBr)c1ccccc1 | inactive
ClP(Cl)(Cl)(Cl)Cl | 31.9 µM (active)

SMILES | Potency
CCCCN(N=O)C(=N)N[N+](=O)[O-] | inactive
Cc1cc(=O)[nH]o1 | inactive
O=[N+]([O-])c1cc(C(F)(F)F)cc([N+](=O)[O-])c1Cl | inactive
COc1cc(Cl)c(OC)cc1Cl | inactive
CC1C(=O)C[C@]2(C(C)C)C[C@H]12 (stereo partly drawn) | inactive
CCBr | inactive
C/C=C/C=O | inactive
CC1CC(CC2CCC(N)C(C)C2)CCC1N (stereo not drawn) | inactive
ClCc1cccc(Cl)c1 | inactive
CCn1cc[n+](C)c1 | inactive
CCCCCCCCCCOC(=O)c1ccccc1C(=O)OCCCCCCCCCC | inactive
Cc1ccc2ccccc2c1 | inactive
Brc1ccccc1 | inactive
C=CC(=O)OCC(C)O (stereo not drawn) | inactive
CN1C(=O)C(O)N=C(c2ccccc2)c2cc(Cl)ccc21 (stereo not drawn) | inactive
O=Cc1ccc(Cl)cc1Cl | inactive

Test system: not listed separately
Test: qHTS assay to identify small molecule agonists of the constitutive androstane receptor (CAR) signaling pathway - cell viability counter screen (AID 1224836); further: nearly all actives have a fitted effect of over 45% in size
Conditions: HepG2-CYP2B6-hCAR viability, CellTiter-Fluor, 23 h, PK11195 added to every well; series mostly up to 92.4 µM
In short: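 23 h treatment, 37 C, 5% CO2. Cell line: HepG2 stably expressing hCAR with a CYP2B6-2.2kb construct. Co-treatment: PK11195, 0.75 uM final. Read-out: CellTiter-Fluor fluorescence intensity.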

SMILES | Potency
Cl/C=C\Cl | inactive
CCOP(O)OCC | inactive
N#Cc1ccc(Cl)cc1 | inactive
CNC(C)Cc1ccccc1OC (stereo not drawn) | inactive
O=C(O)C(F)(F)C(F)(F)C(F)(F)C(F)(F)C(F)(F)C(F)(F)C(F)(F)C(F)(F)C(F)(F)F | inactive
C=CC(=O)NCNC(=O)C=C | inactive
COc1c(C(C)(C)C)cc([N+](=O)[O-])c(C)c1[N+](=O)[O-] | inactive
O=[N+]([O-])c1ccc(F)c([N+](=O)[O-])c1 | 34.7 µM (active)
CC1(C)[C@H](C=C(Cl)Cl)[C@@H]1C(=O)O[C@@H](C#N)c1cccc(Oc2ccccc2)c1 | inactive
CCCCCC[N+](=O)[O-] | inactive
CCC(Cl)CCl (stereo not drawn) | inactive
CCC(COC(=O)c1cc(OC)c(OC)c(OC)c1)(c1ccccc1)N(C)C (stereo not drawn) | inactive
CC(c1ccc(O)cc1)(c1ccc(O)cc1)c1ccc(O)cc1 | inactive
COC(=O)c1cncn1C(C)c1ccccc1 (stereo not drawn) | inactive
Oc1ccc(Cl)c(Cl)c1Cl | inactive
C=CC(=O)OCCCCO | inactive
O=C(CBr)c1ccccc1 | inactive

SMILES | Potency
ClP(Cl)(Cl)(Cl)Cl | inactive
CCCCN(N=O)C(=N)N[N+](=O)[O-] | inactive
Cc1cc(=O)[nH]o1 | inactive
O=[N+]([O-])c1cc(C(F)(F)F)cc([N+](=O)[O-])c1Cl | inactive
COc1cc(Cl)c(OC)cc1Cl | inactive
CC1C(=O)C[C@]2(C(C)C)C[C@H]12 (stereo partly drawn) | inactive
CCBr | inactive
C/C=C/C=O | inactive
CC1CC(CC2CCC(N)C(C)C2)CCC1N (stereo not drawn) | inactive
ClCc1cccc(Cl)c1 | inactive
CCCCCCCCCCOC(=O)c1ccccc1C(=O)OCCCCCCCCCC | inactive
Cc1ccc2ccccc2c1 | inactive
Brc1ccccc1 | inactive
C=CC(=O)OCC(C)O (stereo not drawn) | inactive
CC(C)N(CCC(C(N)=O)(c1ccccc1)c1ccccn1)C(C)C (stereo not drawn) | inactive
CN1C(=O)C(O)N=C(c2ccccc2)c2cc(Cl)ccc21 (stereo not drawn) | inactive
O=Cc1ccc(Cl)cc1Cl | inactive

Test system: not listed separately
Test: qHTS assay to identify small molecule antagonists of the constitutive androstane receptor (CAR) signaling pathway - cell viability counter screen (AID 1224837); further: nearly all actives have a fitted effect of over 45% in size
Conditions: HepG2-CYP2B6-hCAR viability, CellTiter-Fluor, 23 h, co-treated with 50 nM CITCO; series mostly up to 92.4 µM
In short: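 HepG2 cells stably expressing hCAR and a CYP2B6-2.2kb reporter were plated and pre-incubated 4 hr at 37 C/5% CO2, then given compounds at 15 concentrations plus 50 nM CITCO (final). After 23 hr, viability was read by CellTiter-Fluor fluorescence.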

SMILES | Potency
Cl/C=C\Cl | inactive
CCOP(O)OCC | inactive
N#Cc1ccc(Cl)cc1 | inactive
CNC(C)Cc1ccccc1OC (stereo not drawn) | inactive
O=C(O)C(F)(F)C(F)(F)C(F)(F)C(F)(F)C(F)(F)C(F)(F)C(F)(F)C(F)(F)C(F)(F)F | inactive
C=CC(=O)NCNC(=O)C=C | inactive
COc1c(C(C)(C)C)cc([N+](=O)[O-])c(C)c1[N+](=O)[O-] | inactive
O=[N+]([O-])c1ccc(F)c([N+](=O)[O-])c1 | 34.7 µM (active)
CC1(C)[C@H](C=C(Cl)Cl)[C@@H]1C(=O)O[C@@H](C#N)c1cccc(Oc2ccccc2)c1 | inactive
CCCCCC[N+](=O)[O-] | inactive
CCC(COC(=O)c1cc(OC)c(OC)c(OC)c1)(c1ccccc1)N(C)C (stereo not drawn) | inactive
CC(c1ccc(O)cc1)(c1ccc(O)cc1)c1ccc(O)cc1 | inactive
COC(=O)c1cncn1C(C)c1ccccc1 (stereo not drawn) | inactive
Oc1ccc(Cl)c(Cl)c1Cl | inactive
C=CC(=O)OCCCCO | inactive
O=C(CBr)c1ccccc1 | inactive

SMILES | Potency
ClP(Cl)(Cl)(Cl)Cl | inactive
CCCCN(N=O)C(=N)N[N+](=O)[O-] | inactive
Cc1cc(=O)[nH]o1 | inactive
COc1cc(Cl)c(OC)cc1Cl | inactive
CC1C(=O)C[C@]2(C(C)C)C[C@H]12 (stereo partly drawn) | inactive
CCBr | inactive
C/C=C/C=O | inactive
CC1CC(CC2CCC(N)C(C)C2)CCC1N (stereo not drawn) | inactive
ClCc1cccc(Cl)c1 | inactive
Cc1ccc2ccccc2c1 | inactive
Brc1ccccc1 | inactive
C=CC(=O)OCC(C)O (stereo not drawn) | inactive
CC(C)N(CCC(C(N)=O)(c1ccccc1)c1ccccn1)C(C)C (stereo not drawn) | inactive
CN1C(=O)C(O)N=C(c2ccccc2)c2cc(Cl)ccc21 (stereo not drawn) | inactive
O=Cc1ccc(Cl)cc1Cl | inactive
